From PubChem BioAssay (NCATS)
Inconclusive results are not listed. Unless noted, calls come from the whole dose curve; as a rule, active = well fitted curve in either direction with a large enough effect (not every such curve was filed as active); inconclusive = small, poorly fitted or top-dose-only effect, or another doubt; inactive = flat fitted curve, though single readings scatter.

What was measured:
[1] = AP1 Signaling Pathway (AID 357); conditions: ME-180 AP-1-bla reporter, EGF-induced, beta-lactamase ratio, 5 h; at 17.2 µM (top of the series) unless noted; note: % is set by controls: 0 for no effect and ±100 for the full control effect
How it was run: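 ME-180 cells with beta-lactamase reporter under AP-1 response element, stimulated with EC50 EGF; compounds tested in titration series, 5 h at 37 °C. CCF4 substrate added 2.5 h at room temperature; 460/530 nm emission ratio gave %activity and AC50.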

[2] = NFAT Signaling Pathway (AID 444); conditions: Jurkat NFAT-bla M1, carbachol, beta-lactamase ratio, 5 h; at 17.2 µM (top of the series) unless noted;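 note: carbachol stimulus at about its EC50 of 1 µM final; % is set by controls: 0 for no effect and ±100 for the full control effect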
How it was run: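 Read-out: CCF4 FRET ratio (460 nm/530 nm) after 1 h RT dye loading, used for %activity and AC50 from titration series. Cells: Jurkat NFAT-β-lactamase/M1 line, treated with compound plus 1 uM carbachol for 5 h, 37 °C.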

[3] = Stat Signaling Pathway (AID 446); conditions: ME-180 SIE beta-lactamase reporter, IL-6 stimulated, 5 h; at 17.2 µM (top of the series) unless noted;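 note: ME-180 cervical cancer cells given 40 pM IL-6 alongside compound; SIE-controlled beta-lactamase reporter measured as 460/530 nm FRET emission ratio; % is set by controls: 0 for no effect and ±100 for the full control effect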
How it was run: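 Reporter line: ME-180 cervical carcinoma, SIE-beta-lactamase. Treatment: compound with 40 pM IL-6, 5 hrs, 37 C, in low-serum OPTI-MEM with 10 mM HEPES pH 7.3. Detection: 460/530 nm fluorescence.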

[4] = molecular target: Glucocorticoid receptor (Homo sapiens) (UniProt P04150); test: GR-GFP Redistribution (AID 450;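 active = compounds whose dose series gives a full or clear partial fitted curve of increased nuclear translocation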; note: potency is the fitted concentration of half-maximal effect)
Glucocorticoid receptor (Homo sapiens), sequence (P04150 whole entry, looked up): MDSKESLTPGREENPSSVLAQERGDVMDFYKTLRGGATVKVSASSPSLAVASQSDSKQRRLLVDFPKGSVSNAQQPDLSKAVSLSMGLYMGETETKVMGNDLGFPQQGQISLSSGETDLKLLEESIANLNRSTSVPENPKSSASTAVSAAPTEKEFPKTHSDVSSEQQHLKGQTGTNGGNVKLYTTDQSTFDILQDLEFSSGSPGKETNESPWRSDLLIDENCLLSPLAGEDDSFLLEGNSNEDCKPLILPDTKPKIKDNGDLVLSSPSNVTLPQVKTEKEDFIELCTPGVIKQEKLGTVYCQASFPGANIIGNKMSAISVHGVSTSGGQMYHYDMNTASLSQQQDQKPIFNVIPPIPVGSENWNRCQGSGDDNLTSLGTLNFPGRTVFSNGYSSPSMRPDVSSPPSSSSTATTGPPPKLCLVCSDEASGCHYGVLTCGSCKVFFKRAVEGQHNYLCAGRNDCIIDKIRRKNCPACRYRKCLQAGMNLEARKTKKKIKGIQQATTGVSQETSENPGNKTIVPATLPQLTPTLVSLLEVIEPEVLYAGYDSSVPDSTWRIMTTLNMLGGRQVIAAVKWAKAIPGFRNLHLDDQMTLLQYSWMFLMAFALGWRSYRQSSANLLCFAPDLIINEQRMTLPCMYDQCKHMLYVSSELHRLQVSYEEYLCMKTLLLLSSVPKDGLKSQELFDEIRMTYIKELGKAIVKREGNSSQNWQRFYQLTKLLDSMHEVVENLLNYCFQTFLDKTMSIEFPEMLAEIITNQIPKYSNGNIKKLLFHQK

Cc1ccccc1NC(=O)NCCc1nc2ccccc2[nH]1
inactive: activity change, negative = inhibition [1] -3.68% | activity change, negative = inhibition [2] -10.3% | activity, negative = inhibition [3] -7.53% | Potency [4] > 20.6 µM

CCOc1cccc(-c2nn3c(-c4ccccn4)nnc3s2)c1
inactive: activity change, negative = inhibition [1] -15% | activity change, negative = inhibition [2] -14.4% | activity, negative = inhibition [3] -1.87% | Potency [4] > 20.6 µM

C=CCn1cnc2c(c1=O)c1nc3ccccc3nc1n2-c1ccc(Cl)cc1
inactive: activity change, negative = inhibition [1] 8.09% | activity change, negative = inhibition [2] -0.571% | activity, negative = inhibition [3] -1.17% | Potency [4] > 20.6 µM

CC1=C(C(=O)Nc2ccccc2)C(c2ccncc2)C(C#N)=C(SCC(=O)NC(C)C)N1 (stereo not given)
inactive: activity change, negative = inhibition [1] -5.76% | activity change, negative = inhibition [2] 1.05% | activity, negative = inhibition [3] -4.3% | Potency [4] > 20.6 µM

CC1(c2cnc(Nc3ccccc3)s2)CCC(=O)O1 (stereo not given)
inactive: activity change, negative = inhibition [1] -10.6% | activity change, negative = inhibition [2] -7.05% | activity, negative = inhibition [3] 22.3% | Potency [4] > 20.6 µM

COc1ccccc1N(O)C1CC(=O)N(c2ccc(F)cc2)C1=O (stereo not given)
inactive: activity change, negative = inhibition [1] -0.204% | activity change, negative = inhibition [2] -3.85% | activity, negative = inhibition [3] 1.38% | Potency [4] > 20.6 µM

CC(NC(=O)NCCCC(=O)O)(C(F)(F)F)C(F)(F)F
inactive: activity change, negative = inhibition [1] 1.88% | activity change, negative = inhibition [2] -1.55% | activity, negative = inhibition [3] 1.17% | Potency [4] > 20.6 µM

CC1(C(=O)CSc2nc3ccccc3[nH]2)CCC(=O)O1 (stereo not given)
inactive: activity change, negative = inhibition [1] 4.25% | activity change, negative = inhibition [2] 3.87% | activity, negative = inhibition [3] -2.98% | Potency [4] > 20.6 µM

O=C(NC1CCS(=O)(=O)C1)N1CCCCC1 (stereo not given)
inactive: activity change, negative = inhibition [1] -10.9% | activity change, negative = inhibition [2] -4.07% | activity, negative = inhibition [3] 9% | Potency [4] > 20.6 µM

Cc1ccc(C2/C(=C(\O)c3cnn(-c4ccccc4)c3C)C(=O)C(=O)N2CCN(C)C)o1 (stereo not given)
inactive: activity change, negative = inhibition [1] -6.2% | activity change, negative = inhibition [2] -12.1% | activity, negative = inhibition [3] 4.22% | Potency [4] > 20.6 µM

COC(=O)CC(=O)Cc1nc(N)nc(Nc2ccc(C)c(C)c2)n1
inactive: activity change, negative = inhibition [1] 9.64% | activity change, negative = inhibition [2] -5.97% | activity, negative = inhibition [3] 1.4% | Potency [4] > 20.6 µM

O=C1CC(C(=O)O)c2ccccc2N1 (stereo not given)
inactive: activity change, negative = inhibition [1] 2.72% | activity change, negative = inhibition [2] -1.33% | activity, negative = inhibition [3] 6.42% | Potency [4] > 20.6 µM

Cc1cc(C)c(C#N)c(OCC(=O)c2ccccc2)n1
inactive: activity change, negative = inhibition [1] -15.4% | activity change, negative = inhibition [2] -4.3% | activity, negative = inhibition [3] -6.66% | Potency [4] > 20.6 µM

CC(O)CNc1nc2c(c(=O)n(C)c(=O)n2C)n1CCc1ccccc1 (stereo not given)
inactive: activity change, negative = inhibition [1] -2.48% | activity change, negative = inhibition [2] -12.9% | activity, negative = inhibition [3] -8.4% | Potency [4] > 20.6 µM

CCCCc1nc(NCCN2CCOCC2)c(C#N)c2c1COC(C)(C)C2
inactive: activity change, negative = inhibition [1] -15.7% | activity change, negative = inhibition [2] 13.3% | activity, negative = inhibition [3] 1.05% | Potency [4] > 20.6 µM

COc1cccc(Cn2c(OCC3CCCO3)nc3c2c(=O)n(C)c(=O)n3C)c1 (stereo not given)
inactive: activity change, negative = inhibition [1] -4.44% | activity change, negative = inhibition [2] -8.17% | activity, negative = inhibition [3] -4.79% | Potency [4] > 20.6 µM

CCOC(=O)NC(Nc1cc(C)on1)(C(F)(F)F)C(F)(F)F
inactive: activity change, negative = inhibition [1] 20.3% | activity change, negative = inhibition [2] -2.55% | activity, negative = inhibition [3] 12.3% | Potency [4] > 20.6 µM

COC(=O)/C=c1/s/c(=C(/C#N)C(=O)N2CCCCC2)n(-c2ccccc2)c1=O
inactive: activity change, negative = inhibition [1] 26% | activity change, negative = inhibition [2] -25.6% | activity, negative = inhibition [3] -5.91% | Potency [4] > 20.6 µM

CCCSc1nnc2n(Cc3ccccc3)c(=O)c3c4c(sc3n12)CCC4
inactive: activity change, negative = inhibition [1] 27.1% | activity change, negative = inhibition [2] 0.0627% | activity, negative = inhibition [3] -7.18% | Potency [4] > 20.6 µM

COc1cc(OC)cc(C(=O)N2CCC(N3CCN(c4ccccc4)CC3)CC2)c1
inactive: activity change, negative = inhibition [1] 5.25% | activity change, negative = inhibition [2] -4.18% | activity, negative = inhibition [3] 4.25% | Potency [4] > 20.6 µM

CCOCCn1c(SCc2c(F)cccc2Cl)nc2c1c(=O)[nH]c(=O)n2C
inactive: activity change, negative = inhibition [1] -8.65% | activity change, negative = inhibition [2] -17.4% | activity, negative = inhibition [3] -2.5% | Potency [4] > 20.6 µM

CCc1cccc(CC)c1N(COC)C(=O)Cn1nnc2ccccc21
inactive: activity change, negative = inhibition [1] -10.2% | activity change, negative = inhibition [2] 10% | activity, negative = inhibition [3] -3.83% | Potency [4] > 20.6 µM

COc1ccc2nc(/N=C(\N)NC(=O)C(C)(C)C)nc(C)c2c1
inactive: activity change, negative = inhibition [1] 1.33% | activity change, negative = inhibition [2] 0.865% | activity, negative = inhibition [3] 0.61% | Potency [4] > 20.6 µM

Cc1nn(CC(N)=O)c(=O)c2ccccc12
inactive: activity change, negative = inhibition [1] 11.8% | activity change, negative = inhibition [2] 0.254% | activity, negative = inhibition [3] 9.04% | Potency [4] > 20.6 µM

Cc1nnc(SCc2nc3ccccc3[nH]2)s1
inactive: activity change, negative = inhibition [1] 1.21% | activity change, negative = inhibition [2] 8.95% | activity, negative = inhibition [3] 4.08% | Potency [4] > 20.6 µM
